Experimental data from the supplement of paper PMC11732987, “Enantioselective OTUD7B fragment discovery through chemoproteomics screening and high-throughput optimisation” (Communications Chemistry, 2025).

Legend:
Experiment in all cases: log2 ratio of Biotin-Ahx-Ub-VS probe labelling (fragment/DMSO); higher = less target engagement (more negative = stronger competition), active = hit call of the paper (q ≤ 0.05, log2 ratio ≤ -1)
Settings in all cases: compound concentration: 200 uM; treatment time: 3 h
ALG13 = target: T1, ALG13 (UniProt Q9NP73)
T1 sequence (whole entry): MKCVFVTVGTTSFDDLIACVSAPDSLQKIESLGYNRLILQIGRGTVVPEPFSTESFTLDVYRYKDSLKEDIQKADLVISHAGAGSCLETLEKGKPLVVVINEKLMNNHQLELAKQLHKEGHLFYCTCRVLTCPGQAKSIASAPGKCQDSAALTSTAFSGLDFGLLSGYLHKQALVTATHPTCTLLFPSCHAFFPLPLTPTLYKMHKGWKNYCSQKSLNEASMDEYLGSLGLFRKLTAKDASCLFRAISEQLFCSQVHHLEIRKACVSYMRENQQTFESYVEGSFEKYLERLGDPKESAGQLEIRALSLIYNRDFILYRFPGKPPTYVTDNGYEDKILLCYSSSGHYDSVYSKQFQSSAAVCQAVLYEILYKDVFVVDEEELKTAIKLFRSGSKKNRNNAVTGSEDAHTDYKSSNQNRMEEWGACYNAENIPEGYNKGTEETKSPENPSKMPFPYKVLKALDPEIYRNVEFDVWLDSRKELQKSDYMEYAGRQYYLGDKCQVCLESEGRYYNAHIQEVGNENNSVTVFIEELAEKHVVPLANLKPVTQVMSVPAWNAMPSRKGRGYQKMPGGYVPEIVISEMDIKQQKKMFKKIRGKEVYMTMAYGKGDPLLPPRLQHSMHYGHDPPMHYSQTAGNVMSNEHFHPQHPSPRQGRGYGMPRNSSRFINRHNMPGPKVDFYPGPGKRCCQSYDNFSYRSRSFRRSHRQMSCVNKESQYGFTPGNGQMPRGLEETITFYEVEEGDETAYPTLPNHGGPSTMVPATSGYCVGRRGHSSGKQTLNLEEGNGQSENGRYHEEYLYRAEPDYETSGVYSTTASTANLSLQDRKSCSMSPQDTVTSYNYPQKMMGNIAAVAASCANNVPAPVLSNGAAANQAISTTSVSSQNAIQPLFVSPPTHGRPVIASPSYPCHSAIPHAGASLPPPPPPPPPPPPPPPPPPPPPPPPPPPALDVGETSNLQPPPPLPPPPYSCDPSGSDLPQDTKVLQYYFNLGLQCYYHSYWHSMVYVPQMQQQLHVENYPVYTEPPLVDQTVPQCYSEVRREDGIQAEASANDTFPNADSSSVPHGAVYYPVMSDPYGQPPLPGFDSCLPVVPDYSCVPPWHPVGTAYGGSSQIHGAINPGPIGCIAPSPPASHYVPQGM
Summary of the method: (§1)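 Each value is an average log2 ratio of fragment to vehicle, tested by unpaired t-test. The underlying Spectronaut label-free quantities were global-median-normalised, and only proteins with ≥2 unique peptides were included. Triplicate HEK293T lysate samples (495 µg) were exposed to fragment at 200 µM or vehicle for 3 h, then to Biotin-Ahx-Ub-VS at 0.5 µM final for 1 h, before NeutrAvidin enrichment of labelled DUBs, LysC and trypsin digestion, and diaPASEF LC-MS/MS.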

ATXN3 = ATXN3 (UniProt P54252)
Chain of ATXN3 (P54252 whole entry): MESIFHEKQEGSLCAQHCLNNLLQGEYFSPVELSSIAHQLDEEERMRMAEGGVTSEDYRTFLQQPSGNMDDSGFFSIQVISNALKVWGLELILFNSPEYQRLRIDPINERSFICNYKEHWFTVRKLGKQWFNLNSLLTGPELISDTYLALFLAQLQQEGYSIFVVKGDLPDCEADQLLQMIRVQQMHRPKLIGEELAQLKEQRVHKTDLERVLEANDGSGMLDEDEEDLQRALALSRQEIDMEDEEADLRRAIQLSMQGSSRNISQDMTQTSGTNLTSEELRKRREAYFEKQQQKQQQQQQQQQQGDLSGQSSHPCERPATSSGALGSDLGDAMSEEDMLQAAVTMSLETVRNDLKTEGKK
Summary of the method: as §1

BAP1 = target: T2, BAP1 (UniProt Q92560)
T2 sequence (whole entry): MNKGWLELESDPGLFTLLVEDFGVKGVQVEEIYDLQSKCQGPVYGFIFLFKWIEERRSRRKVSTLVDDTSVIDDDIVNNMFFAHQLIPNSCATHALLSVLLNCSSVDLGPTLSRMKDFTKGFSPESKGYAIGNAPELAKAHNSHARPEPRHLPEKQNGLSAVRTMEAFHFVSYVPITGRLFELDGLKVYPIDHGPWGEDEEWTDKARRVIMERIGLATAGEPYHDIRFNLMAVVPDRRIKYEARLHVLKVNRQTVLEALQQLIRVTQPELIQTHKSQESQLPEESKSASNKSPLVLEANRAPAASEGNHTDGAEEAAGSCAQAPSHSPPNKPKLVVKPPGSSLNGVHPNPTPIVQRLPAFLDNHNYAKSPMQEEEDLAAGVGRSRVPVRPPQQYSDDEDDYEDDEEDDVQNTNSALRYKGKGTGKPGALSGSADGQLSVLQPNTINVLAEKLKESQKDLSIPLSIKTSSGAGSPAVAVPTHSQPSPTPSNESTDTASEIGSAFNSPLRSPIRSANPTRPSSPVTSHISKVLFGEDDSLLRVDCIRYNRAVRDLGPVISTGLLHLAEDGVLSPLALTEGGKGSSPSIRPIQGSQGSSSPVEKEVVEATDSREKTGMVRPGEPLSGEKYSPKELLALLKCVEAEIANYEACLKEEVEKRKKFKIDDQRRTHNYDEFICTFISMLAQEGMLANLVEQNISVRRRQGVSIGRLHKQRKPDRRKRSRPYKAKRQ
Summary of the method: as §1

EIF3F = EIF3F (UniProt O00303)
Chain of EIF3F (O00303 whole entry): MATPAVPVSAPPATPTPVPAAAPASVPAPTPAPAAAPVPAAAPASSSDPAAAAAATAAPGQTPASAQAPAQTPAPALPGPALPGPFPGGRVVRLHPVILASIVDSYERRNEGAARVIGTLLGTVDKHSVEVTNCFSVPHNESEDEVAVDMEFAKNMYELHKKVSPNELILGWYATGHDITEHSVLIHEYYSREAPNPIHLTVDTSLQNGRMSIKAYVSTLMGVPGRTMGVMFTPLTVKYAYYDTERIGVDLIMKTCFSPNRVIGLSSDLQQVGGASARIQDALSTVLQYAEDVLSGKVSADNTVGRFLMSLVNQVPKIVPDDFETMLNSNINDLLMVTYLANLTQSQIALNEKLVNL
Summary of the method: as §1

EIF3H = EIF3H (UniProt O15372)
Chain of EIF3H (O15372 whole entry): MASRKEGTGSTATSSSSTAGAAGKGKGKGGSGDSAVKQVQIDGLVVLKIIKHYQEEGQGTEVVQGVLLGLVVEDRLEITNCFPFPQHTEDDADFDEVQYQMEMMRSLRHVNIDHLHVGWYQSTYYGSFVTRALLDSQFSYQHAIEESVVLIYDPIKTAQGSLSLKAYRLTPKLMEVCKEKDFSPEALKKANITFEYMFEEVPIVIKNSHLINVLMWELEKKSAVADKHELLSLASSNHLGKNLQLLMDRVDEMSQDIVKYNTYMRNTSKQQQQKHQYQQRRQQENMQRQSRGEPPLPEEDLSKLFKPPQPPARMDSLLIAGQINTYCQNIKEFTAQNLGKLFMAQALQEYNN
Summary of the method: as §1

FAM105A = target: T3, FAM105A (UniProt Q9NUU6)
T3 sequence (whole entry): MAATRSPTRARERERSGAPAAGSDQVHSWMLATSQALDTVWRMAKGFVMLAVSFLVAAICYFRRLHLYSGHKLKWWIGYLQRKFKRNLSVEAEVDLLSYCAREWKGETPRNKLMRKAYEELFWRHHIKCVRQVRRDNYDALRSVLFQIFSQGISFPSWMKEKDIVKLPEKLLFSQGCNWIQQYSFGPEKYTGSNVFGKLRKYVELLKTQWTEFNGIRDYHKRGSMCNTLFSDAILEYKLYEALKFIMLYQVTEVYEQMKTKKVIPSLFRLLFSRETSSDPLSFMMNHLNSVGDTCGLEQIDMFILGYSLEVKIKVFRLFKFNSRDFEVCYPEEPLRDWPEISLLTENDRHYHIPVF
Summary of the method: as §1

OTUB1 = OTUB1 (UniProt Q96FW1)
Chain of OTUB1 (Q96FW1 whole entry): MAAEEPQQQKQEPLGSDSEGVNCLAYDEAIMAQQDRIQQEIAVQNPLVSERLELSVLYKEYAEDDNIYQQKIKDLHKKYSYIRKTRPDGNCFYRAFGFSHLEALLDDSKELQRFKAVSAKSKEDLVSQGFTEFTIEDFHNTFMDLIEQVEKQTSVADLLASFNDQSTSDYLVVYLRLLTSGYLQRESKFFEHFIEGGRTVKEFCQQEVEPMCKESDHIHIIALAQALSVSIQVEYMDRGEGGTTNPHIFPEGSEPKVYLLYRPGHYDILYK
Summary of the method: as §1

OTUD4 = target: T4, OTUD4 (UniProt Q01804)
T4 sequence (whole entry): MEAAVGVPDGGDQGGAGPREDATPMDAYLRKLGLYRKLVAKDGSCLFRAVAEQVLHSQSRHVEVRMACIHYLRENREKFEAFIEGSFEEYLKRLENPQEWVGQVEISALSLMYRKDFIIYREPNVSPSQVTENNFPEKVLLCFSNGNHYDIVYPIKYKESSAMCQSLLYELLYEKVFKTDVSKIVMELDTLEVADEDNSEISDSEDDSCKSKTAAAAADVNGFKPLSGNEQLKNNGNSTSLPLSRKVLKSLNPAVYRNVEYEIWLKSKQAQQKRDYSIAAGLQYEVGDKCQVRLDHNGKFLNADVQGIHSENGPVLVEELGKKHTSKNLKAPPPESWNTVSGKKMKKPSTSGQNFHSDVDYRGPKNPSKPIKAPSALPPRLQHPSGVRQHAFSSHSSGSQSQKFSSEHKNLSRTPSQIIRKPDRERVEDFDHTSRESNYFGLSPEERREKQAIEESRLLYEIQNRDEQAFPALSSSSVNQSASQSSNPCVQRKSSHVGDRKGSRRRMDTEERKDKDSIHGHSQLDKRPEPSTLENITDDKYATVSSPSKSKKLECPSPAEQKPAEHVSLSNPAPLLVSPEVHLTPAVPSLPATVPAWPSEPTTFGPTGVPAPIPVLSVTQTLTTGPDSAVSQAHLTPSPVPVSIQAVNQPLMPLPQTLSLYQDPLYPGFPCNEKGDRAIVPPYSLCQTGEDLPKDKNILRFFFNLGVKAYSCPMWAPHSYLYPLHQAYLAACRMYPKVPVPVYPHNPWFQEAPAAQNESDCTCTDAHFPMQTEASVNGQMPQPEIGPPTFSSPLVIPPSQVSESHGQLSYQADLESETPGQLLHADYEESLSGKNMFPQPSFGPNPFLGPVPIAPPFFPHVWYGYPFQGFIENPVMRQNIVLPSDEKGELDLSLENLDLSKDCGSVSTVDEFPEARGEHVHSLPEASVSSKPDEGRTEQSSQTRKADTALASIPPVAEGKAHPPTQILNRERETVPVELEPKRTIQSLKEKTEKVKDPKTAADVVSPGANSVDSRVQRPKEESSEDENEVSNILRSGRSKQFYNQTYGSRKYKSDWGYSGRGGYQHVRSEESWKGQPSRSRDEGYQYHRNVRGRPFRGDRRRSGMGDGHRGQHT
Summary of the method: as §1

OTUD5 = target: T5, OTUD5 (UniProt Q96G74)
T5 sequence (whole entry): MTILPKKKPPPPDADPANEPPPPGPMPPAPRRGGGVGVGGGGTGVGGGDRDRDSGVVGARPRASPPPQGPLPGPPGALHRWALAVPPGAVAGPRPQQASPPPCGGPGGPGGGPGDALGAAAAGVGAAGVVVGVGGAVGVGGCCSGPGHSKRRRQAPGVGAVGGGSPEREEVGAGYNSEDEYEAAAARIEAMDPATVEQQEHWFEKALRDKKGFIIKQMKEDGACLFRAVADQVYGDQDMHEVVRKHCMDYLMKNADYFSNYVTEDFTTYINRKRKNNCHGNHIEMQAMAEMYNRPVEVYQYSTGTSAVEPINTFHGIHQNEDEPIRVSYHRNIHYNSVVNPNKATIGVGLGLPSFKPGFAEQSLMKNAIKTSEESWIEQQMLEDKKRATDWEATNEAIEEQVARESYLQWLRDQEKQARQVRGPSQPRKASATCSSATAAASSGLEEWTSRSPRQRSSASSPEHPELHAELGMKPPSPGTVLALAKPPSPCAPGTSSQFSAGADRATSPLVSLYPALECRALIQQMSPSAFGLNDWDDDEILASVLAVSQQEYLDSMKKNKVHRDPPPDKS
Summary of the method: as §1

Measured: log2 ratio of Biotin-Ahx-Ub-VS probe labelling

O=C(CCl)N1CCN(C(=O)Nc2ccccc2)CC1
inactive: ALG13 0.164 | ATXN3 -0.281 | BAP1 -0.529 | EIF3F 0.181 | EIF3H 0.232 | FAM105A 0.233 | OTUB1 0.155 | OTUD4 0.0219 | OTUD5 -0.224
